Experiment [1] can be described thus: Quantitative High-Throughput drug screen in 47 multiple myeloma cell lines against the NCATS MIPE library collection: Delta47_JCRB cell viability assay (AID 1918925; note: nearly all actives have a fitted effect of over 45% in size). Summed up: (§1)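 Steps: seed 500 cells per well; pin-transfer MIPE 4.0 library; incubate 48 h at 37C, 5% CO2, humidified; add CellTiter-Glo, 5 min room temperature; read luminescence.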
The nature of experiment [2]: Quantitative High-Throughput drug screen in 47 multiple myeloma cell lines against the NCATS MIPE library collection: EJM_DSMZ cell viability assay (AID 1918926; note: nearly all actives have a fitted effect of over 30% in size). Summed up: as §1
A short description of experiment [3]: Quantitative High-Throughput drug screen in 47 multiple myeloma cell lines against the NCATS MIPE library collection: AMO1_DSMZ cell viability assay (AID 1918927; note: nearly all actives have a fitted effect of over 30% in size). Summed up: as §1
Experiment [4] is described as follows: Quantitative High-Throughput drug screen in 47 multiple myeloma cell lines against the NCATS MIPE library collection: ARP1_JJKsccF8 cell viability assay (AID 1918928; note: nearly all actives have a fitted effect of over 40% in size). Summed up:
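Luminescence from CellTiter-Glo, taken after 5 min at room temperature, reports cellular ATP as viability. Cells (500 per well) had been treated 48 h at 37 °C with MIPE 4.0 compounds, scaled between DMSO and medium-only controls.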

Experiment [5] is described as follows: Quantitative High-Throughput drug screen in 47 multiple myeloma cell lines against the NCATS MIPE library collection: ARD_JJKsccE7 cell viability assay (AID 1918929). Summed up: as §1

Experimental findings from PubChem BioAssay (NCATS) are described below.

Records with an inconclusive call do not appear. Calls of active or inactive are those of the source. Calls come from the whole dose curve; as a rule, active = well fitted cell-killing curve with a large enough effect; inconclusive = small, poorly fitted or top-dose-only effect, or effect the other way; inactive = no such curve, though single readings can be large or run the other way.
Potency is the fitted concentration of half-maximal effect.

`COc1cc(C(=O)NC2CCN(C)CC2)ccc1Nc1ncc2c(n1)N(C1CCCC1)CCC(=O)N2C(C)C`: the Potency in experiment [1] is 14.8 µM (active); in experiment [2] it was 16.6 µM (active); in experiment [3] it was 9.35 µM (active); in experiment [4] it was 29.6 µM (active); in experiment [5], 18.7 µM (active).
On to `Cn1cc(C=CC(=O)c2cccc(F)c2)cc1C=CC(=O)NO`, for which the Potency in experiment [1] is 18.7 µM (active); in experiment [3], 18.7 µM (active); in experiment [4], 16.6 µM (active); in experiment [5], 16.6 µM (active).
As to `C=C1C[C@@]2(O)O[C@@]3(C[C@H]2C(C)C)[C@H](C)CC[C@H]13`, the Potency entry in experiment [2], in experiment [4] and in experiment [5] was “inactive” each time.
For the compound `CNC(=O)Nc1ccc(-c2nc(N3CC4CCC(C3)O4)c3cnn(C4CCC5(CC4)OCCO5)c3n2)cc1`, in experiment [2], the Potency was 3.32 µM (active).
On to `C#CCC(Cc1cnc2nc(N)nc(N)c2n1)c1ccc(C(=O)N[C@@H](CCC(=O)O)C(=O)O)cc1` (stereo partly specified), for which the Potency result in experiment [1] and in experiment [3] was “inactive” in each case. For the same compound, in experiment [4], the Potency is 0.0469 µM (active).
Turning to `CC(=O)NC(CS)C(=O)O` (stereo unspecified), the Potency result in experiment [1], in experiment [2] and in experiment [5] was “inactive” throughout.
Regarding `CCc1cc(C(C)=NOCc2ccc(C3CCCCC3)c(C(F)(F)F)c2)ccc1CN1CC(C(=O)O)C1`, the Potency in experiment [1] was 20.9 µM (active); in experiment [5], 4.69 µM (active).
Turning to `CC(N[C@H]1CCCC[C@H]1NC(=O)c1ccc(Cl)cc1)c1cccc2ccccc12` (stereo partly specified), in experiment [2], the Potency is 20.9 µM (active). Moreover, the Potency result in experiment [4] was “inactive”.
For the compound `Cc1nc(NC(=O)N2CCC[C@@H]2C(N)=O)sc1-c1ccnc(C(C)(C)C(F)(F)F)c1`, the Potency in experiment [1] was 1.66 µM (active); in experiment [4], 0.418 µM (active).
In the case of `C=C[C@@H]1CN2CCC1C[C@H]2[C@H](O)c1ccnc2ccc(OC)cc12` (stereo partly specified), the Potency entry in experiment [3] and in experiment [5] was “inactive” in each case.
`CN1C(C(=O)Nc2ccccn2)=C(O)c2sc(Cl)cc2S1(=O)=O`: the Potency in experiment [4] is 2.64 µM (active). Also, in experiment [5], the Potency entry is “inactive”.
For the compound `CC(Oc1ccc(O)cc1)(P(=O)(O)O)P(=O)(O)O`, the Potency entry in experiment [2] and in experiment [4] was “inactive” in each case.
Regarding `COc1ccc(S(=O)(=O)Nc2cc(-c3c(O)ccc4ccccc34)c(O)c3ccccc23)cc1`, the Potency was 9.35 µM (active) in experiment [1]; 23.5 µM (active) in experiment [2]; 14.8 µM (active) in experiment [3]; 11.8 µM (active) in experiment [4]; 5.26 µM (active) in experiment [5].
